Screening data from PubChem BioAssay.
CHT allo act: human CHT allosteric activation | AID 488977 | Q9GZV3 | B-score at 10 µM | actives 0.49% (n = 310,000) | CHT-expressing cells, membrane potential dye, choline EC20; hits give high values; LV-AA mutant CHT in HEK293 cells;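 active means initial fluorescence not abnormally high and integrated response B-score, plate-corrected, over 3 SD above library mean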
TMEM16A act: activates or potentiates the mouse TMEM16A chloride channel; Q8BHY3; HEK293 TMEM16A/YFP-H148Q/I152L, iodide quench fluorescence; hits give low values; B-score at 10 µM; actives 0.3% (n = 340,000);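 active means fluorescence-ratio B-score plate-corrected deviation score at least 3 library SD below zero, with starting fluorescence score within 5 deviations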;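 further: channel opened by trigger with iodide after compound preincubation; score built on the fluorescence ratio of max minus min over baseline; more negative score means more quench and so TMEM16A activation or potentiation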
Target sequence (Q8BHY3 whole entry, looked up): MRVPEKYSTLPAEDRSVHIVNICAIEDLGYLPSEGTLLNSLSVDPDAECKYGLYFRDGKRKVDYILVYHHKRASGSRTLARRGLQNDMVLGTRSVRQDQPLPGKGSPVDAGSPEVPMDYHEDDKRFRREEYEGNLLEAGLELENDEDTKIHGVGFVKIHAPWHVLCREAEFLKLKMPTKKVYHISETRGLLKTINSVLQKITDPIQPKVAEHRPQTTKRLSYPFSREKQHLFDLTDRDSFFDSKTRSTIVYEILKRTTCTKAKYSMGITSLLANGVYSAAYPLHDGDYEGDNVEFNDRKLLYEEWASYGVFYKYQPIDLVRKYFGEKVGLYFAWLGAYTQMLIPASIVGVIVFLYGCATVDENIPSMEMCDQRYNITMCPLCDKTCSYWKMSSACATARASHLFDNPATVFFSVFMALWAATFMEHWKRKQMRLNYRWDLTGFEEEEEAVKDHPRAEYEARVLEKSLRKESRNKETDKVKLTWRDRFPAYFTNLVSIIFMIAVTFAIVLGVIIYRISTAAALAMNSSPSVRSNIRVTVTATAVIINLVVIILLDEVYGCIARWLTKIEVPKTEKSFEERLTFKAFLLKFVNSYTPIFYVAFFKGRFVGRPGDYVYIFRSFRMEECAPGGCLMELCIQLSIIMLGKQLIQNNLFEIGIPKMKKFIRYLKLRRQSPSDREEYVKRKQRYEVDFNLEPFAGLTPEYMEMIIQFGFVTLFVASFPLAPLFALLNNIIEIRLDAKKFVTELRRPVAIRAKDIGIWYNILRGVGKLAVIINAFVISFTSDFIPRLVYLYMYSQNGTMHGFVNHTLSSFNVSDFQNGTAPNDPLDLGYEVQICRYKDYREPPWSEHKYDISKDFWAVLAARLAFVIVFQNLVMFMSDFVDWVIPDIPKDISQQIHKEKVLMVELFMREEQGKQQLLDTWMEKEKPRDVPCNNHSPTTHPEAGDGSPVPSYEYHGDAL
TMEM16A inh: blocks the mouse calcium-activated chloride channel TMEM16A. Q8BHY3. AID 588511. HEK293 TMEM16A/YFP iodide influx fluorescence, ionomycin. normalized B-score (activity score, 25-100; higher = stronger inhibition) at 10 µM. actives 1.2% (n = 310,000);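 active means ratio plate-corrected score three or more library SD toward inhibition, starting fluorescence score within five deviations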;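 further: score derived from kinetic fluorescence span divided by baseline fluorescence per well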
CHT inh: inhibitors of human choline transporter CHT | CHT-expressing cells, membrane potential dye, choline response; hits give low values | B-score at 10 µM | actives 0.86% (n = 310,000) | AID 488975;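 active means B-score over 3 SD under the library average, and starting fluorescence ratio not unusually high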;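 further: choline stimulus applied at its EC90 after an EC20 pre-addition; B-score computed on integrated fluorescence ratio after choline addition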
CHT inh conf: human CHT inhibition, confirmatory screen; shares compounds with CHT inh; CHT-expressing cells, choline membrane potential dye; LV-to-AA substituted CHT, HEK293 cells; CHT activity remaining % of control (hits give low values), % at 10 µM; actives 70% (n = 2,400); AID 493221;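 active means choline transporter activity left, mean of duplicates at 10 µM, below buffer-only control mean minus 3 SD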;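 further: depolarization triggered by choline at its EC90 following an EC20 pre-addition; 0% = hemicholinium-3 full block and 100% = buffer-only control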
HEK293 CHT ctr: counter-screen for CHT inhibitors: effect in parental HEK293 cells; membrane potential ratio readout (active if shifted either direction beyond buffer ±3SD; no single direction) at 10 µM; shares compounds with CHT inh; actives 4% (n = 2,400); membrane potential dye, choline response; active = decrease or increase beyond buffer ±3SD;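 further: parental cells lack the transporter so any hit is non-specific; ratio is peak minus trough fluorescence over baseline after EC90 choline challenge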
* = called active by the depositor; i = inactive; · = no result given. This is a sample that favours compounds with a hit; in the whole collection about 2.4% have one here.

SMILES | CHT allo act | TMEM16A act | TMEM16A inh | CHT inh | CHT inh conf | HEK293 CHT ctr
Cc1c(N=Cc2cc(Br)cc(Br)c2O)cccc1C(=O)O | i | i | i | -5.67* | 56.5%* | i
Cn1c(-c2ccccc2)cnc1SCc1nc2ccccc2c(=O)[nH]1 | i | i | i | -5.32* | 60.0%* | i
CCCCNc1ncnc2c1cnn2-c1ccccc1 | i | i | i | -5.39* | i | i
OCCNCCO | i | i | i | i | · | ·
CCCCC(=O)NNC(=S)NC(=O)c1ccc(C)cc1 | i | i | i | -9.05* | 30.0%* | i
Cc1cccc(N2CCN(C(=O)c3cc4c(=O)n(C)c5ccccc5c4n3C)CC2)c1C | i | i | i | i | · | ·
CCN(Cc1ccccc1)C(=O)COc1cc(=O)n(CC)c2ccccc12 | i | i | i | i | · | ·
Oc1ccc(Oc2ncc(Cl)cc2Cl)cc1 | i | i | i | -5.4* | 59.2%* | i
O=C1ON=C(c2ccccc2)/C1=C/c1ccc(O)c(O)c1 | i | i | i | -6.83* | 32.6%* | i
CCC(=O)Nc1c(C(=O)Nc2cccc(OC)c2)oc2ccccc12 | i | i | i | i | · | ·
CC1=NN(C(N)=S)C(=O)C1N=Nc1c(Br)cc(Br)cc1Br (stereo not given) | i | i | 100* | -7.65* | 31.1%* | i
Cc1cc(C)cc(OC(C)C(=O)Nc2ccc(S(=O)(=O)Nc3cc(C)nc(C)n3)cc2)c1 (stereo not given) | i | i | i | -6.04* | 39.5%* | i
COc1cccc(NC(=O)c2cc3ccccc3o/c2=N\O)c1 | i | i | i | -6.26* | i | i
CCOC(=O)CN1C(=O)S/C(=C/c2ccc(O)c([N+](=O)[O-])c2)C1=O | i | i | i | -5.46* | i | i
CCCCn1nc2cc(C(=O)NC3CCc4ccccc43)ccc2c1OCC (stereo not given) | i | i | i | -5.47* | 33.8%* | i
CN(C)C1(CN=Cc2cc(Cl)cc([N+](=O)[O-])c2O)CCCCC1 | i | i | i | -6.32* | 36.4%* | i
O=C(N/N=C/c1ccccc1)c1ccco1 | i | i | i | i | · | ·
Cc1occc1C(=O)NNS(=O)(=O)c1ccc(Cl)cc1 | i | i | i | -5.45* | 27.2%* | i
O=c1c2ccccc2nc(-c2ccccc2)n1Cc1ccco1 | i | i | i | -6.04* | 69.8%* | i
CCCN1CCN(C2CCCCC2NS(=O)(=O)c2ccc(Cl)cc2)CC1 (stereo not given) | i | i | i | i | · | ·
CCc1ccc(OCC(=O)N2CCN(c3ccccc3F)CC2)cc1 | i | i | i | -5.55* | i | i
Cc1ccccc1OCc1nnc(SCC(=O)NCc2ccccc2)n1C | i | i | i | i | · | ·
CN1CCN(C(=O)CCN2C(=O)S/C(=C/c3ccc(Cl)cc3)C2=O)CC1 | i | i | i | -6.47* | 50.4%* | i
Cc1ccc(C(=O)N(CCc2ccccc2)Cc2ccccc2)cc1S(=O)(=O)N1CCCCC1 | i | i | i | i | · | ·
COc1ccc2c(c1OC)C(=O)N1c3ccccc3C(=O)N(c3ccccc3)C21 (stereo not given) | i | i | i | -8.53* | i | i
SMILES | CHT allo act | TMEM16A act | TMEM16A inh | CHT inh | CHT inh conf | HEK293 CHT ctr
COc1ccc(CN2CCN(C(C)C)C(CCO)C2)cc1Cn1cccn1 (stereo not given) | i | i | i | -11.9* | 6.3%* | i
CC/C=C(/NC(C)=O)c1ccccc1 | · | i | · | · | · | ·
O=c1oc2ccccc2c(Cl)c1CN1CCCCC1 | i | i | i | -6.86* | 31.0%* | i
COc1ccc(C)cc1S(=O)(=O)N1CCC(C(=O)N2CCN(C)CC2)CC1 | i | i | i | i | · | ·
COCCNC(=S)N1CCOCC1 | i | i | i | i | · | ·
CCOC(=O)C1CCCN(C(=O)c2ccc(Cl)c(S(=O)(=O)N3CCCCCC3)c2)C1 (stereo not given) | i | i | i | i | · | ·
O=Cc1ccc(Oc2nc(Cl)ncc2F)cc1 | i | i | i | i | · | ·
Cc1onc(-c2ccccc2)c1C(=O)NC(=S)NNC(=O)c1ccco1 | i | i | i | -7.24* | 59.3%* | i
NC(=O)c1nc[nH]c1C(=O)Nc1cccc(C(F)(F)F)c1 | · | i | · | · | · | ·
Cc1onc(-c2c(F)cccc2Cl)c1C(=O)NNC(=O)C1CCN(Cc2cccc(F)c2)CC1 | i | i | i | i | · | ·
Cc1ccc(C(=O)NCC(=O)N2CCC(Cc3ccccc3)CC2)cc1 | i | i | i | -5.25* | 59.2%* | i
[N-]=[N+]=CC(=O)C(c1ccccc1)(c1ccccc1)c1ccccc1 | i | i | i | i | · | ·
COc1ccc(N2C(=O)CC(NNC(=O)c3ccco3)C2=O)cc1 (stereo not given) | i | i | i | i | · | ·
COc1cccc2sc(N(CCN(C)C)C(=O)c3ccc4c(c3)CCCC4)nc12 | i | i | i | -10* | 17.7%* | i
COc1ccc(C(=O)N(C)CCCC2CCCC2)cc1OC1CCN(C(C)C)CC1 | i | i | i | -6.96* | 23.2%* | i
CCOC(=O)/C=C/C(=O)Nc1ccc(S(=O)(=O)Nc2c(C)cc(C)cc2C)cc1 | i | i | i | i | · | ·
CCCc1c(C(=O)N/N=C/c2ccccc2C(F)(F)F)nnn1-c1nonc1N | i | i | i | i | · | ·
COc1cccc(CNc2ccc(N3CCCCC3)cc2)c1OC | i | i | i | -14.5* | 12.2%* | i
NC(=O)C1CCN(C(=O)CCC(=O)c2ccc(Br)cc2)CC1 | i | i | i | i | · | ·
Cc1cccc(C(=O)NNC(=S)NC(=O)c2ccccc2)c1 | i | i | 100* | -7.36* | 40.9%* | i
CS(=O)(=O)N(CC(=O)NCCSCc1ccccc1)c1ccccc1 | i | i | i | i | · | ·
Cc1ccc(C2NC(=O)Cc3ccccc32)cc1 (stereo not given) | i | i | i | i | · | ·
CN1CCN(S(=O)(=O)c2cccc(C(=O)Oc3ccccc3Cl)c2)CC1 | i | i | i | i | · | ·
O=C(Nc1ccc(S(=O)(=O)Nc2ncccn2)cc1)c1ccc(N2CCCC2=O)cc1 | i | i | i | i | · | ·
